According to PubChem BioAssay (NCI):
About 83,000 compounds went through this panel and 20% of them were active in at least one assay; those are over-represented in the sample as a whole.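 96-well plates, one dose, 48 hours. Percent growth reported; active if below 10.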 Calls of active or inactive are those of the source.

test system: MDA-MB-468 breast; experiment: NCI-60 one-dose screen, 48 h (100 = growth as untreated, 0 = no growth, -100 = all killed); conditions: 10 µM unless noted

Row | Compound | growth
1 | O=C1c2cc3c(cc2-c2c1c1cc(Cl)c(Cl)cc1c(=O)n2CCCn1ccnc1)OCO3 | -38.5% (active)
2 | COc1ccccc1/C=C/C1=C(C)CCC(c2ccccc2OC)C1C (stereo not drawn) | 29.7% (inactive)
3 | CCNC(=O)N1CCc2cc(OC)c(OCCc3ccc(OC)cc3)cc2C1c1ccc(Cl)cc1C (stereo not drawn) | -1.44% (active)
4 | CCN(CC)CC#CCOC(=O)[C@]1(C)CCC[C@]2(C)[C@H]3C[C@H]4C(C(C)C)=C[C@]3(CC[C@H]21)[C@@H]1C(=O)CCC(=O)[C@@H]14 | 11% (inactive)
5 | OC(c1ccccc1)C(NCc1ccccc1)c1ccccc1 (stereo not drawn) | 95.4% (inactive)
6 | O=C1[C@@H]2Cc3c([nH]c4ccccc34)[C@H](c3ccc(Cl)cc3)N2C(=O)CN1C1CCN(Cc2ccccc2)CC1 | 23.1% (inactive)
7 | Cn1c(Nc2ccc(C(F)(F)F)cc2)nc2cc(Oc3ccnc(-c4ncc(C(F)(F)F)[nH]4)c3)ccc21 | 32.4% (inactive)
8 | COc1ccc(OC)c(/C=C2\Oc3cc(O)ccc3C2=O)c1 | 102% (inactive)
9 | COc1cc2c(c(OC)c1OC)C(=O)CC(c1cccc(C(=O)Nc3ccc(Br)cc3)c1)O2 (stereo not drawn) | 30.5% (inactive)
10 | CC(C)(C)CC(C)(C)c1ccc(O)c(Cc2ccc(Cl)cc2Cl)c1 | -88.6% (active)
11 | O=C1COCCN1c1ccc(NCc2cn(Cc3ccc(F)cc3)c3ccccc23)cc1 | -66.9% (active)
12 | O=C(/C=C/c1ccc(C(F)(F)F)cc1)c1ccc(Nc2nc(NCCO)nc(NCCO)n2)cc1 | 19.9% (inactive)
13 | Cc1ccc(N2C3c4ccccc4N(S(=O)(=O)c4ccc(C)cc4)C2c2ccccc2N3S(=O)(=O)c2ccc(C)cc2)cc1 | 120% (inactive)
